B2AR ag – beta2AR agonists driving receptor internalization, primary screen, cell-based, FAP fluorogen, flow cytometry; Beta-2 adrenergic receptor (Homo sapiens), P07550; Am2.2-beta2AR cells; response, % (concentration not given with the values); 0.43% of 340,000 active; AID 504454, 2011;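 active means response above a set limit, near 3 SD of response in nonfluorescent compounds, cut at about 42% in these data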
TLR4-MyD88 BLA – inhibitors of TLR4-MyD88 association in cells, primary screen, cell-based, HeLa CL3-4, BLA complementation, FRET ratio; Toll-like receptor 4 (Homo sapiens) + Myeloid differentiation primary response protein …; HeLa CL3-4 TLR4/MyD88 BLA complementation; inhibition, % at 8.4 µM; 0.18% of 200,000 active; in the data active means inhibition above about 25%;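 further: 0% = vehicle and 100% = reference inhibitor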
ABHD5-PLIN5 inh – ABHD5-PLIN5 interaction inhibitors, primary screen, cell lysate, split luciferase complementation, luminescence; inhibition, % at 4 µM; 0.78% of 360,000 active; Perilipin-5 (Homo sapiens) + 1-acylglycerol-3-phosphate O-acyltransferase ABHD5 (Homo …; Split G. princeps luciferase complementation, 4 h; AID 602281, 2012;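 active means inhibition above the mean inhibition across every tested compound plus 3 SD, cut at about 22% in these data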;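 further: 0% = DMSO only wells and the 100% control is not disclosed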
TLR9-MyD88 inh – inhibitors of TLR9-MyD88 association in cells, primary screen, cell-based, CHO, BLA complementation, fluorescence. 0.21% of 340,000 active. AID 504734, 2011. inhibition, % at 4.98 µM. CCF4 FRET ratio;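 active means inhibition above the mean over all tested compounds plus 3 SD, cut at about 21% in these data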;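 further: 0% = DMSO only wells and 100% = clavulanate BLA inhibitor control wells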
Granule exo inh – LAMP-1 surface exposure blockers, TALL-104 cells – cell-based, flow cytometry, MLPCN library, primary screen | TALL-104 LAMP-1 surface exposure; cells stimulated with thapsigargin and PMA | inhibition, % at 10 µM | 0.66% of 360,000 active;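 active means inhibition above about 55%, limit read from the data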
NOD2-RIPK2 inh – NOD2-RIPK2 binding disruptors in cells, primary screen, fluorescence, CHO cells, BLA complementation; Receptor-interacting serine/threonine-protein kinase 2 (Homo sapiens), O43353; AID 624267, 2012; inhibition, % at 4.98 µM; 0.38% of 360,000 active; CCF4 ratio; in the data active means inhibition above about 21%;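 further: 0% = vehicle only and 100% = reference blocker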
ABHD5 PLIN5 conf – ABHD5-PLIN5 interaction inhibitors, confirmation, biochemical, luminescence | inhibition, % at 4 µM | 67% of 2,200 active | shares compounds with ABHD5-PLIN5 inh | AID 651612, 2012; in the data active means inhibition above about 23%;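 further: 0% = DMSO vehicle wells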
HNF4 split-luc – HNF4 dimerization inhibitors, counter-screen for ABHD5-PLIN5 interaction inhibitor project, biochemical, split-luciferase complementation, luminescence | inhibition, % at 4 µM | shares compounds with ABHD5-PLIN5 inh | 77% of 2,200 active;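 active means mean inhibition across replicate wells exceeding the computed hit threshold, cut at about 13% in these data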;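 further: light from luciferase halves that rejoin when HNF4 fusion proteins dimerize; 0% = DMSO only wells and the 100% control is not given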
Target sequence (P41235 whole entry, looked up, the tested form may be a part): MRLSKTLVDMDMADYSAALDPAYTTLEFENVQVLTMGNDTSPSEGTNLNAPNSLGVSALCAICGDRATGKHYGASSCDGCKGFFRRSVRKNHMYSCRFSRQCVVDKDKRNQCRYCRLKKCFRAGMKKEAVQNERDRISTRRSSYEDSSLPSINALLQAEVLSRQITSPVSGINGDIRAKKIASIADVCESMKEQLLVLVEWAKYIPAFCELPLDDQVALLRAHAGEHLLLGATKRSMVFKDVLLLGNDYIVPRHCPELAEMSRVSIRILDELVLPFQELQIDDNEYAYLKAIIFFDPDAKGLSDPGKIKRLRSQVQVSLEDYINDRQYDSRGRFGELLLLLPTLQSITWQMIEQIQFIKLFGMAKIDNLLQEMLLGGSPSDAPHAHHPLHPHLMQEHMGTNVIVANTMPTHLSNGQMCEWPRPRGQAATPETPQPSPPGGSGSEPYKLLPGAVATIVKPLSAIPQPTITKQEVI
Starred values were filed as active, the others as inactive; . = no result shown. Shown are actives, neighbours in structure and some others; about 2% of the full set was active somewhere.

SMILES	B2AR ag	TLR4-MyD88 BLA	ABHD5-PLIN5 inh	TLR9-MyD88 inh	Granule exo inh	NOD2-RIPK2 inh	ABHD5 PLIN5 conf	HNF4 split-luc
COc1cc(NC(=O)CN2C(=O)CN(C)C2=O)c(C)cc1[N+](=O)[O-]	-4.4	3.3	-7.0	-5.6	-1.5	-0.6	.	.
Cc1cc(Br)cn2c(Cc3ccccc3)c(-c3cccc(Br)c3)nc12	.	.	-7.2	.	10.5	-7.5	.	.
CCCCCCCCN1C(=O)[C@H](CC(=O)NCCCC)C[C@@]2(C(=O)OC)CC(C)(C)CC=C12	.	.	15.8	.	4.7	5.9	.	.
CC(=O)N1CCC(c2nc3ccccc3n2C(C)C(=O)NCc2ccccc2)CC1 (configuration not stated)	.	.	4.2	.	-5.7	11.6	.	.
CN(CC(=O)N1CCCC1)S(=O)(=O)c1ccc(Cl)cc1	-3.5	-7.4	27.1*	-4.6	16.5	-6.2	5.0	3.2
O=C1Nc2ccccc2/C1=C/C(=O)c1cccs1	41.0	5.1	31.8*	-2.8	0.7	13.0	57.0*	94.5*
CCN(CC)C(=O)N1CCN(C)CC1	3.2	.	38.2*	5.4	-3.0	-5.3	79.8*	37.4*
CNc1ncnc2c1ncn2[C@H]1CN(CCN2CCOCC2)C[C@@H](CO)O1	.	.	-3.0	.	0.4	-18.6	.	.
O=C(Nc1nnc(-c2ccc(F)cc2)s1)C1CCN(S(=O)(=O)c2ccc(Cl)cc2)CC1	1.0	-17.7	-8.2	-3.6	3.4	8.2	.	.
CCOC(=O)N1CCN(C(=O)c2ccc(CS(=O)c3cccc(C)c3)o2)CC1 (configuration not stated)	.	.	-1.7	1.1	9.6	2.8	.	.
Cc1cc(NC(=S)N(CCN2CCCCC2)Cc2ccco2)ccc1Cl	3.4	4.0	6.2	0.2	4.5	-5.2	.	.
Cc1ccc(NC(=O)c2ccc(OCC3CCCO3)cc2)cc1Cl (configuration not stated)	.	.	-0.8	-3.9	8.8	-8.3	.	.
N#CC1=C(N)NC(=S)C(C(N)=O)C1c1ccc([N+](=O)[O-])cc1 (configuration not stated)	-3.2	-12.9	52.0*	-4.1	-3.1	1.0	-35.0	-16.7
COc1ccc(C(O)c2nc(-c3cccc4cccnc34)cs2)cc1 (configuration not stated)	.	.	-0.1	.	13.1	1.4	.	.
CCN1CCN(Cc2ccc(NC(=O)c3ccc(C)c(/C=C/c4cnc(Nc5cc(N6CCNCC6)nc(C)n5)cn4)c3)cc2C(F)(F)F)CC1	-54.3	.	28.1*	3.3	36.1	-16.6	35.7*	5.3
Cc1cc(Br)cn2c(Cc3ccccc3)c(-c3ccco3)nc12	.	.	29.9*	.	14.7	7.0	29.7*	45.0*
CN(C)CCCN(C(=O)c1cc(-c2cccs2)nc2ccccc12)c1nc2c(F)cccc2s1	6.0	.	17.0	-9.7	53.3	9.5	.	.
Cc1ccc2nc(/C(C#N)=C\c3ccc(N4CCOCC4)o3)[nH]c2c1	-92.7	12.5	23.7*	8.0	0.7	8.0	30.6*	43.9*
Cn1sc2ccccc2c1=O	.	.	8.8	1.1	19.3	2.0	.	.
CN(CC(=O)N1CCCCC1)S(=O)(=O)c1ccc(Cl)cc1	-2.9	-4.2	-4.5	-0.4	-0.6	-2.1	.	.
COc1ccc(N=Cc2c(O)c3ccccc3n2C(C)=O)cc1	5.8	.	-12.8	1.9	2.1	-4.8	.	.
Cc1ccc(CN2C(=O)CSCC2(C)C(=O)NCc2ccccc2)cc1 (configuration not stated)	.	.	-8.2	.	0.8	12.3	.	.
CCCCC(=O)N1C/C=C\[C@H](c2ccc(OC)cc2)N(Cc2ccc(F)cc2)C(=O)[C@@H]1C	-0.8	.	1.6	-9.2	5.4	8.6	.	.
Cc1c(NS(=O)(=O)c2cccc(C(=O)NCc3ccco3)c2)c(=O)n(-c2ccccc2)n1C	8.7	.	25.2*	-14.5	1.4	-0.3	11.5	14.3*
O=C(N/N=C/c1ccc(N2CCCCC2)o1)c1ccccc1[N+](=O)[O-]	5.3	15.3	25.9*	2.7	11.4	5.0	38.2*	66.5*
SMILES	B2AR ag	TLR4-MyD88 BLA	ABHD5-PLIN5 inh	TLR9-MyD88 inh	Granule exo inh	NOD2-RIPK2 inh	ABHD5 PLIN5 conf	HNF4 split-luc
COc1ccccc1Cc1c(-c2ccco2)nc2ccc(C)cn12	.	.	55.7*	.	44.2	-5.4	27.1*	48.0*
COC(=O)C1=C(C)N(Cc2ccccc2)C(=NCC(C)C)N[C@H]1c1cccc(C(F)(F)F)c1	34.4	.	24.5*	-1.1	-2.6	7.4	14.3	1.6
Cc1ccc2c(c1)c(C1=c3ccccc3=NC1=O)c(O)n2C	-2.5	.	33.0*	12.0	6.2	12.1	88.0*	108.0*
CCOC(=O)[C@]12CCC=C1N(Cc1cccc3ccccc13)C(=O)[C@H](CC(=O)NCCC(C)C)C2	.	.	1.9	.	1.4	-14.8	.	.
CC(=O)c1ccc(OCc2cc(C(=O)N(C)Cc3nc4c(C)cccc4[nH]3)no2)cc1	-4.2	.	-0.3	4.5	2.8	8.2	.	.
O=C(NC1CCCCC1)C(c1ccnc2ccccc12)n1c(=O)c(-c2ccccc2)nc2ccccc21 (configuration not stated)	.	.	4.5	.	6.0	-19.4	.	.
CN(C)C(=O)c1cccc(-c2cnc3c(NC=O)cc(-c4ccccc4Cl)cn23)c1	.	.	23.5*	.	-1.9	6.2	19.8	11.8
NC(CCc1ccccc1)c1csc(Nc2nccc(C(F)(F)F)n2)n1 (configuration not stated)	.	.	5.7	.	19.7	0.3	.	.
CCCS(=O)(=O)NC(=O)C1(C)CCN(C(=O)c2ccc(OC)c(F)c2)C1 (configuration not stated)	.	.	0.6	.	-1.4	4.6	.	.
CCCCN(C)c1nc(-c2ccco2)c2c(c1C#N)CC(C)(C)OC2	13.0	-1.6	28.5*	-2.3	-3.1	-6.2	54.2*	78.7*
COc1ccccc1-c1cnc(C(O)c2cc(C)ccc2C)[nH]1 (configuration not stated)	.	.	-1.4	.	-1.1	5.5	.	.
O=C1NC(=O)/C(=C/c2ccc(N3CCOCC3)o2)N1	1.5	.	28.5*	9.8	1.2	-13.9	26.5*	47.4*
O=C1NC(=O)/C(=C\c2ccc(N3CCOCC3)o2)N1	-5.3	-5.6	68.0*	-4.8	-3.8	5.2	41.7*	93.9*
COc1ccc(NC(=O)c2cc(-c3cc(C)cc(F)c3)n[nH]2)cc1OC	.	.	3.4	.	-8.8	4.4	.	.
COC(=O)C/C=N/N=C1/NC(=O)/C(=C/C(=O)O)S1	10.3	.	25.8*	-9.9	0.6	-1.7	21.7	19.4*
